# Tests used:
# [1] = molecular target: High affinity nerve growth factor receptor (Homo sapiens) (UniProt P04629); settings: at 1 µM;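 note: each value is the mean percent inhibition of TRKA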
# [2] = molecular target: BDNF/NT-3 growth factors receptor (Homo sapiens) (UniProt Q16620); settings: at 0.1 µM
# [3] = molecular target: BDNF/NT-3 growth factors receptor (Homo sapiens) (UniProt Q16620); settings: at 1 µM
# [4] = molecular target: NT-3 growth factor receptor (Homo sapiens) (UniProt Q16288); settings: at 0.1 µM
# Sequence of NT-3 growth factor receptor (Homo sapiens) (Q16288 32-839 limits assumed): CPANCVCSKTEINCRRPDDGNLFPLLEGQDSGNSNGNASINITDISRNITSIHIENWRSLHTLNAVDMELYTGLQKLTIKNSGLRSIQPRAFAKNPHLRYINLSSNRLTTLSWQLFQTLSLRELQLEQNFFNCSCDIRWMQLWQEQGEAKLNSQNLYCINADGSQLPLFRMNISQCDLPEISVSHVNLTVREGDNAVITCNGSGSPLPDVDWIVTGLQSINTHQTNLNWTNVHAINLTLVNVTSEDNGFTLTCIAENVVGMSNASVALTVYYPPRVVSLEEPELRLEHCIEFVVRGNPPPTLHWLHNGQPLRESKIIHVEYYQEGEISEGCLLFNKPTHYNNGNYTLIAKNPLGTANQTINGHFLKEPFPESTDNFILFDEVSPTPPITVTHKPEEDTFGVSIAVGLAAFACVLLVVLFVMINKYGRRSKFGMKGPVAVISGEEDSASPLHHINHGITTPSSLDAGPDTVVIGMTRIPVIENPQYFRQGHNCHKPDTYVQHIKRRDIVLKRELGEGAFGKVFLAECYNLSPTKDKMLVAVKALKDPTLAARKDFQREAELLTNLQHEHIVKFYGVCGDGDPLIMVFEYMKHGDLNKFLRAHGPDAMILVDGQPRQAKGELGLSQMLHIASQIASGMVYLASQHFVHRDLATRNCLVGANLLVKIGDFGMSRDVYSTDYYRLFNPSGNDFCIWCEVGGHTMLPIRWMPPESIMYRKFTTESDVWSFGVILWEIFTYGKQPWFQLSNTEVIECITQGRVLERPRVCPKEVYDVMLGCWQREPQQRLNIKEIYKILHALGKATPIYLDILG
# [5] = molecular target: NT-3 growth factor receptor (Homo sapiens) (UniProt Q16288); settings: at 1 µM
# [6] = molecular target: T1, Tyrosine-protein kinase TXK (Homo sapiens) (UniProt P42681); settings: at 0.1 µM
# T1 sequence (whole entry): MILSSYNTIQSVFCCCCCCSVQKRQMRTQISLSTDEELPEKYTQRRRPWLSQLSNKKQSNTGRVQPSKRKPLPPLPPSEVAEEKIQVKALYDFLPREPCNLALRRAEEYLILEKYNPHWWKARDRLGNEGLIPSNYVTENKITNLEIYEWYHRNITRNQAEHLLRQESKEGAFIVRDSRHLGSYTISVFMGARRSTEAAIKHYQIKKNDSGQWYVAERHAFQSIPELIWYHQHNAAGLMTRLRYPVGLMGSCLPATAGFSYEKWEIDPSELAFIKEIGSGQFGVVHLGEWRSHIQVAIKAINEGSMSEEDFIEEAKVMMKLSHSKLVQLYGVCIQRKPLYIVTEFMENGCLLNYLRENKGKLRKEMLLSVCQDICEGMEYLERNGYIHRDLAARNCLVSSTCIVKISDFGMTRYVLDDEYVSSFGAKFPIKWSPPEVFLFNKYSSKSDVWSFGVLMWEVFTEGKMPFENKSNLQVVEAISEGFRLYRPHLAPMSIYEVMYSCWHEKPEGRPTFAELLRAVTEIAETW
# [7] = molecular target: T1, Tyrosine-protein kinase TXK (Homo sapiens); settings: at 1 µM
# [8] = molecular target: Non-receptor tyrosine-protein kinase TYK2 (Homo sapiens) (UniProt P29597); settings: at 0.1 µM;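 note: each value is a mean of the inhibition readings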
# Sequence of Non-receptor tyrosine-protein kinase TYK2 (Homo sapiens) (P29597 whole entry): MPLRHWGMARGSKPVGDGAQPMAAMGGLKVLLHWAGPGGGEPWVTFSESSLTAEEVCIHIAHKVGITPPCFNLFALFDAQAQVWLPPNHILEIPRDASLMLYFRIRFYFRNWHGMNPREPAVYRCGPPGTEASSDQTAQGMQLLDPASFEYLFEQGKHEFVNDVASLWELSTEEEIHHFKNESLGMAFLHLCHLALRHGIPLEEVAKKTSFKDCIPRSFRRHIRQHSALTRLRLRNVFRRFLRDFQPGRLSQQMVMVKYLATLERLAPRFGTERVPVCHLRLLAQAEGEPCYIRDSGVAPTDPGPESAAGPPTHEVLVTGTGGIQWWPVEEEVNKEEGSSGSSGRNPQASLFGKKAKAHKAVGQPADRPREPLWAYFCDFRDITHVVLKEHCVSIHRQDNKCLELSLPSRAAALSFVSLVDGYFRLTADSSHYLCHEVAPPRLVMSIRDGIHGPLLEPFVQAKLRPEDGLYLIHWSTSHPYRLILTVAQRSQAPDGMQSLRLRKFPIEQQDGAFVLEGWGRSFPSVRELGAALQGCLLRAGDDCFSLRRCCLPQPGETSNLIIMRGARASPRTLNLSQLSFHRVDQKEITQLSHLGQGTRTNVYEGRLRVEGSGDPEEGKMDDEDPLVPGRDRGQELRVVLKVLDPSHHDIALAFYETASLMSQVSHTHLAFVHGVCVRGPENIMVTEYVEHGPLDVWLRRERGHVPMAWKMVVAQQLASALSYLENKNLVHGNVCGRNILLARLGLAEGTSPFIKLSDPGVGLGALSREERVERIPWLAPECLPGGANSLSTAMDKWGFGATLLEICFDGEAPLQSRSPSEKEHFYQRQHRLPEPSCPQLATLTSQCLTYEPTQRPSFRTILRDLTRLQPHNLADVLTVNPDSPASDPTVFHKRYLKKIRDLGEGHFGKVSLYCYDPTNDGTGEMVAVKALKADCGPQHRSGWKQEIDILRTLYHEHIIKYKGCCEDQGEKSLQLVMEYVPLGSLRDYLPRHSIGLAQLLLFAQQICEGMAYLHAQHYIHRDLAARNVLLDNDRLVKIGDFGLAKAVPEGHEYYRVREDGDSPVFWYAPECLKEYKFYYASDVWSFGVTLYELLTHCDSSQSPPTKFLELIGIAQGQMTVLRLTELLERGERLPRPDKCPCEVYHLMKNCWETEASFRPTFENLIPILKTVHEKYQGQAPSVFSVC
# [9] = molecular target: T2, Dual specificity protein kinase TTK (Homo sapiens) (UniProt P33981); settings: at 1 µM;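 note: reported figures are mean TTK inhibition at 1 µM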
# T2 sequence (whole entry): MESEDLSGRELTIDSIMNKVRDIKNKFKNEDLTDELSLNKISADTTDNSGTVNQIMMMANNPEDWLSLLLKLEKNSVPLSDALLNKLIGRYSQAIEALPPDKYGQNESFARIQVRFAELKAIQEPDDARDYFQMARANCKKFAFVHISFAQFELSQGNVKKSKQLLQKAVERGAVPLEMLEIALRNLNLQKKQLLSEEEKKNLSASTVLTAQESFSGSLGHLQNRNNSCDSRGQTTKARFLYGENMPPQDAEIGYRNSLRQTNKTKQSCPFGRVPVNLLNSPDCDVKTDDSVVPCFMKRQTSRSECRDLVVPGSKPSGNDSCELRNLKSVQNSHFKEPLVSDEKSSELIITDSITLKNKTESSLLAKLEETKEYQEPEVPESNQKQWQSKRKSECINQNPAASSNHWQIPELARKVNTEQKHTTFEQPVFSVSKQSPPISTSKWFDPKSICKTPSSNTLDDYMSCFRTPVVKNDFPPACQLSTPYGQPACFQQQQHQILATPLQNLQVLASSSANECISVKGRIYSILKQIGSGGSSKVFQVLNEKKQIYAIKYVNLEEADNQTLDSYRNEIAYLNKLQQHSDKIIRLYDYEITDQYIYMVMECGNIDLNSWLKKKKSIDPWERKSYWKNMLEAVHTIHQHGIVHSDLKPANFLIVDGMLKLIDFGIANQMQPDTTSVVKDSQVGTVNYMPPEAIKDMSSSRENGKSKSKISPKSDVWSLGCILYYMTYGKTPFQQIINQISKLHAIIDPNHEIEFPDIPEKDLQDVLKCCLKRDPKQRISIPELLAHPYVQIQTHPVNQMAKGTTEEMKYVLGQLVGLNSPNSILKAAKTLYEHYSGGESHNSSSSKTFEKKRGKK
# [10] = molecular target: T3, Aurora kinase A (Homo sapiens) (UniProt O14965); settings: at 0.1 µM
# T3 sequence (whole entry): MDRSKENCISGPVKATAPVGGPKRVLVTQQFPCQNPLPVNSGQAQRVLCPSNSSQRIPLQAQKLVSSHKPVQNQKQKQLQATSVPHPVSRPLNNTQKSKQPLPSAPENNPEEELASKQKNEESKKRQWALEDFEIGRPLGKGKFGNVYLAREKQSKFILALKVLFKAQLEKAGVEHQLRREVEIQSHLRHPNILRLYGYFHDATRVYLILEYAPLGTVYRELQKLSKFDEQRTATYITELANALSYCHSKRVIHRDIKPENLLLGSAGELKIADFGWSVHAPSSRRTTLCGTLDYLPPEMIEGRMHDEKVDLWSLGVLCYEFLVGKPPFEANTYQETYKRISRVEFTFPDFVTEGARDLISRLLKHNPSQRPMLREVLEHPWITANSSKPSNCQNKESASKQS
# [11] = molecular target: T3, Aurora kinase A (Homo sapiens); settings: at 1 µM
# [12] = molecular target: Aurora kinase B (Homo sapiens) (UniProt Q96GD4); settings: at 0.1 µM
# Sequence of Aurora kinase B (Homo sapiens) (Q96GD4 whole entry): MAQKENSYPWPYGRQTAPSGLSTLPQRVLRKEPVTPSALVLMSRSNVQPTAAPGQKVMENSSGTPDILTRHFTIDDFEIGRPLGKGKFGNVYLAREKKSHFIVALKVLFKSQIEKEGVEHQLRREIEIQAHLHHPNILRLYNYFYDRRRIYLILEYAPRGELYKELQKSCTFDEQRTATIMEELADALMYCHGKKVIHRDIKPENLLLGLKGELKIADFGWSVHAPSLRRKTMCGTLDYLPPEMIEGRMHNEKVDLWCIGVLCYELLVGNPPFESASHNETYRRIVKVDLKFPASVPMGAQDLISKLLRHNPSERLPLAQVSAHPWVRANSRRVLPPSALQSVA
# [13] = molecular target: Aurora kinase B (Homo sapiens) (UniProt Q96GD4); settings: at 1 µM
# [14] = molecular target: T4, Aurora kinase C (Homo sapiens) (UniProt Q9UQB9); settings: at 0.1 µM
# T4 sequence (whole entry): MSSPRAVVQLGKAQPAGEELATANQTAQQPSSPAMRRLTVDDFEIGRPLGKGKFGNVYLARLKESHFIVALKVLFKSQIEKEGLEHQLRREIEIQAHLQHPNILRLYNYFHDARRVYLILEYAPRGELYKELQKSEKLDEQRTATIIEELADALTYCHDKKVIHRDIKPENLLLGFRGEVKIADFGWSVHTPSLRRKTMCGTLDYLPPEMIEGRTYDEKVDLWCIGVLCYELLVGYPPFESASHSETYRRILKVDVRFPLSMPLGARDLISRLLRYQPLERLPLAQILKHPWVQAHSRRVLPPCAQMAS
# [15] = molecular target: T4, Aurora kinase C (Homo sapiens); settings: at 1 µM
# [16] = molecular target: Serine/threonine-protein kinase 10 (Homo sapiens) (UniProt O94804); settings: at 0.1 µM
# [17] = molecular target: Serine/threonine-protein kinase 10 (Homo sapiens) (UniProt O94804); settings: at 1 µM
# [18] = molecular target: T5, Mitogen-activated protein kinase kinase kinase kinase 2 (Homo sapiens) (UniProt Q12851); settings: at 0.1 µM
# T5 sequence (whole entry): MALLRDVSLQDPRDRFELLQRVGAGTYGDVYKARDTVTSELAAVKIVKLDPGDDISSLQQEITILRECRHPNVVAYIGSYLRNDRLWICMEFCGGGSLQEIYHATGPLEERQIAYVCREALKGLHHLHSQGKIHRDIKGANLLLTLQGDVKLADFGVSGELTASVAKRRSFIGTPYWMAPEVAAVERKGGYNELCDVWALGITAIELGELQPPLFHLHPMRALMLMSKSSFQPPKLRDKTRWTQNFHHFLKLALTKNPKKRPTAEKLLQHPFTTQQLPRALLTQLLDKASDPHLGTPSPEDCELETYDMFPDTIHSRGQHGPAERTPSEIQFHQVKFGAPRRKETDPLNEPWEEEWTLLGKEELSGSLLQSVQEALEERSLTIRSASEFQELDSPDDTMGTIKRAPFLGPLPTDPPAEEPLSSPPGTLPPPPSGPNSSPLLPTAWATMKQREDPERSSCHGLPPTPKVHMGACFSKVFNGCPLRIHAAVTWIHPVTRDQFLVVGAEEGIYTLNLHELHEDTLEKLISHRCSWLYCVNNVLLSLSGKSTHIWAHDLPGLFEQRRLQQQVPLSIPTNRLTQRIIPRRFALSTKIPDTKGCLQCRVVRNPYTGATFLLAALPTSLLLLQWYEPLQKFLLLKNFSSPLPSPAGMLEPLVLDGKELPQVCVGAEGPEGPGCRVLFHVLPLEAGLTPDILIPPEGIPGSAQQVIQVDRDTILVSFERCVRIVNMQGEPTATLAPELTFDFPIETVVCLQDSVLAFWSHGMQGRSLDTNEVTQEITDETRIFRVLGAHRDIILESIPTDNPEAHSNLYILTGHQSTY
# [19] = molecular target: T5, Mitogen-activated protein kinase kinase kinase kinase 2 (Homo sapiens); settings: at 1 µM
# [20] = molecular target: Mitogen-activated protein kinase kinase kinase kinase 4 (Homo sapiens) (UniProt O95819); settings: at 0.1 µM
# Sequence of Mitogen-activated protein kinase kinase kinase kinase 4 (Homo sapiens) (O95819 2-1239 limits assumed): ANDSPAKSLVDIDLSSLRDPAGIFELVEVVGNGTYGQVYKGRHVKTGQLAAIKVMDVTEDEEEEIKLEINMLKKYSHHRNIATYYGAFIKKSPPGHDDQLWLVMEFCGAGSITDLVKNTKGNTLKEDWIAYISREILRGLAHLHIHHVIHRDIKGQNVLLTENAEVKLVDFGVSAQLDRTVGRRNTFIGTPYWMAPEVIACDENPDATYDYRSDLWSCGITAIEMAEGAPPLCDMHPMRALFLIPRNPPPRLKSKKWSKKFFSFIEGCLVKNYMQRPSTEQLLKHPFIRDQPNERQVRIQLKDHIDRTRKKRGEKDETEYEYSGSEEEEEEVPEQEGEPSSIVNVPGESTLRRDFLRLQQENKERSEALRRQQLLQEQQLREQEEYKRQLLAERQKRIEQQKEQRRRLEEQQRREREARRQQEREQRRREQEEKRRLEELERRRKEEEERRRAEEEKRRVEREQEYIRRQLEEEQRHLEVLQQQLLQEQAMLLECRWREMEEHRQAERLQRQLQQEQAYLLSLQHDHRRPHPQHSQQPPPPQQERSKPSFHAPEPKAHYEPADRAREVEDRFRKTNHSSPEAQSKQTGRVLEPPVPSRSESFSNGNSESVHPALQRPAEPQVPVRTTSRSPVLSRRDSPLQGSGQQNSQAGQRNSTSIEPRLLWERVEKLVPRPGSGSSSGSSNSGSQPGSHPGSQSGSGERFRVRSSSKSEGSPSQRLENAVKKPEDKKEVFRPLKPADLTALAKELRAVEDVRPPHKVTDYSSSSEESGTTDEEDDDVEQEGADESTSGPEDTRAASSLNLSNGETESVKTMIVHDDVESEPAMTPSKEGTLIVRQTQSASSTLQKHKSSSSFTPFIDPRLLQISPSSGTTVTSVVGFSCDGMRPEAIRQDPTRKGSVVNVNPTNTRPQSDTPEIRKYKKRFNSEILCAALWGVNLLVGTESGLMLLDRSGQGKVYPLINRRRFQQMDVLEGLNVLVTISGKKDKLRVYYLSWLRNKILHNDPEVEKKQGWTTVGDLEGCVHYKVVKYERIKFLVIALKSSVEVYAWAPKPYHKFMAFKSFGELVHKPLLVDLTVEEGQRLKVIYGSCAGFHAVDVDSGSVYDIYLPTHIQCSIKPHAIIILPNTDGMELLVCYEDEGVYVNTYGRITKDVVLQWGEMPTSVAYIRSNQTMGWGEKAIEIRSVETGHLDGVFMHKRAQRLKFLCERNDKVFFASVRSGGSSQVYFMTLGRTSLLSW
# Sequence of High affinity nerve growth factor receptor (Homo sapiens) (P04629 33-796 limits assumed): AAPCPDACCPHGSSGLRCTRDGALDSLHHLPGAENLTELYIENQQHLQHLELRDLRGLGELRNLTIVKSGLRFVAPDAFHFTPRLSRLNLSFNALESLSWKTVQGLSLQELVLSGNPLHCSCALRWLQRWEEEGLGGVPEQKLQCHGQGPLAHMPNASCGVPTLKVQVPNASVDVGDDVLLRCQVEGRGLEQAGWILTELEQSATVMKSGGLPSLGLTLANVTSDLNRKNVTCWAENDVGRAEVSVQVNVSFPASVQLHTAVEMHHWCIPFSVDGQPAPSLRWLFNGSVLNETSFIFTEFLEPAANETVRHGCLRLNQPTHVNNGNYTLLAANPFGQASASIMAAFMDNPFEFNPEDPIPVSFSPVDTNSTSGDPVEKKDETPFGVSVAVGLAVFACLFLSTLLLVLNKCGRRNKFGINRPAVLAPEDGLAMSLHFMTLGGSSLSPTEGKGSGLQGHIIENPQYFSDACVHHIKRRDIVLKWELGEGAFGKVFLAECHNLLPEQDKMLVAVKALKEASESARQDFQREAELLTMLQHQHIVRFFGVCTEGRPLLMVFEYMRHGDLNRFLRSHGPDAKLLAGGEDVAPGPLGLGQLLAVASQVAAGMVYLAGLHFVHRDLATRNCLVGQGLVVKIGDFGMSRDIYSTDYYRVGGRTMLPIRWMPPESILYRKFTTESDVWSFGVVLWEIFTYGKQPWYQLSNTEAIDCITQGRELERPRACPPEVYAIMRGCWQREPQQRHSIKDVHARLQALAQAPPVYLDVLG
Structure (SMILES),inhibition [1] [%],inhibition [2] [%],inhibition [3] [%],inhibition [4] [%],inhibition [5] [%],inhibition [6] [%],inhibition [7] [%],inhibition [8] [%],inhibition [9] [%],inhibition [10] [%],inhibition [11] [%],inhibition [12] [%],inhibition [13] [%],inhibition [14] [%],inhibition [15] [%],inhibition [16] [%],inhibition [17] [%],inhibition [18] [%],inhibition [19] [%],inhibition [20] [%]
CCN1CCC(C(=O)Nc2n[nH]c3nnc(-c4cccc(F)c4F)cc23)CC1,4.28,0.46,1.47,2.09,0.96,-0.15,1.19,3.04,2.28,2.41,0.34,-0.39,3.97,0.94,5.27,-0.44,-0.07,2.45,3.52,3.47
CCS(=O)(=O)c1ccc(OC)c(Nc2ncc(-c3cccc(F)c3)o2)c1,42.8,10,47.2,12,48.1,17.2,56,-0.94,8.85,7.01,26.8,4.7,3.78,0.03,5.54,12,24.3,1.31,8.13,6.47
COc1cccc(-n2ncc3c(N/N=C/c4ccc(C(=O)NCCN(C)C)cc4)ncnc32)c1,12.1,5.53,26.5,3.96,20.7,7.49,29.4,-5.03,11.6,8.37,62.7,7.23,38.6,5.58,57,23,61.2,3.89,21.8,31.3
O=C(O[C@H]1CN[C@H](C#Cc2cc3ncnc(Nc4ccc(OCc5cccc(F)c5)c(Cl)c4)c3s2)C1)N1CCOCC1,0.52,3.03,5.79,2.99,7.73,1.89,1.16,-6.96,13,1.79,7.57,3.72,9.81,1.9,5.83,9.8,19,1.53,0.84,5.04
COC(=O)Nc1nc2cc(Oc3ccc(NC(=O)Nc4ccccc4)cc3)ccc2[nH]1,0.28,1.72,3.06,4.04,7.05,1.84,1.98,-2.96,4.66,2.47,3.53,11.9,24.9,28.9,42.6,9.63,14.7,1.5,0.87,3.39
N#Cc1cccc(Nc2ncc(-c3ccccc3)o2)c1,12.6,3.16,26.5,4.53,25.1,1.62,3.17,-5.06,8.8,1.03,11.6,4.81,1.97,1.44,5.62,2.27,3.84,0.79,2.94,4.93
COc1cc2c(cc1Nc1nc(Nc3cccc(F)c3C(N)=O)c3cc[nH]c3n1)N(C(=O)CN1CCN(C(C)C)CC1)CC2,0.01,-0.13,0.84,-1.97,-0.99,7.39,3.01,0.12,47.7,0.69,0.34,1.62,2.41,-0.27,3.25,2.03,5.12,1.69,11.3,0.45
Cc1c2ccc(N(C)c3ccnc(Nc4cccc(S(N)(=O)=O)c4)n3)cc2nn1C,7.91,4.05,9.82,4.05,11.1,20.5,59.4,-3.68,29.9,11.7,72.2,12.5,54.2,15.8,81.6,23.4,64.4,7.77,41,11.1
NC(=O)c1ccc2c(-c3ccnc(NCCCO)n3)c(-c3ccc(F)cc3)nn2c1,2.24,3.11,2.83,3.99,2.98,9.73,38.4,-3.98,12.1,1.36,3.29,2.54,0.26,0.74,6.84,5.04,12.3,1.47,7.29,9.85
COc1ccc2ncn(-c3cc(O[C@H](C)c4ccccc4C(F)(F)F)c(C(N)=O)s3)c2c1,2.53,-0.31,4.65,0.4,5.65,1.46,2.56,0.28,5.58,-0.03,5.59,1.15,7.77,-1.97,-0.3,35.2,80.7,0.64,4.67,0.55
O=C(Nc1n[nH]c2nnc(-c3cccnc3)cc12)C1CC1,-0.64,-0.74,0.57,-0.44,-0.22,0.3,2.21,1.8,2.14,0.85,0.07,0.12,3.67,-1.84,3.75,-0.21,0.78,0.63,1.06,3.78
NS(=O)(=O)c1cccc(N/C=C2\C(=O)Nc3ccccc32)c1,16.2,6.02,32.9,6.86,32.3,4.29,6.83,-2.94,21.3,7.85,47.6,6.68,40.5,7.7,76.7,4.31,9.72,4.14,28.9,23.3
Cc1cc(O)cc(C)c1/C=C/c1cncc(C(=O)OC(C)(C)C)c1,2.95,2.88,5.2,2.87,5.85,8.06,36.9,-0.75,4.42,2.02,14.9,3.41,6.42,0.94,-1.91,5.45,17.5,2.5,7.97,7.27

# — ChEMBL document CHEMBL1961873, “Compounds: GSK PKIS; Assays: Nanosyn kinase panel” (2012)
